Test results from PubChem BioAssay (NCATS).
Inconclusive results are not listed. Entries that show only a call come without a potency. Calls of active or inactive are those of the source. Unless noted, the call rests on the fitted dose curve. Numbered stars: 1 amine (or outer) side, 2 acyl side, 3 side chain; on linkers, the order of the positions; unused ones are H or OH. Bridge positions count the residues as written; N and C are the ends. Square brackets hold non-standard residues; d marks the D form. Peptide text beside a SMILES is read from it. I, II: the chains in the order shown. Actinocin(9to1) = Cc1c2oc3c(C)ccc(C(=O)[*:1])c3nc-2c(C(=O)[*:2])c(N)c1=O; NMeV = CN[C@H](C(=O)O)C(C)C; Sar = CNCC(=O)O

What was measured:
[1] = Primary qHTS for Huh7 cytotoxicity: counterscreen for inhibitors of MERS-S pseudotyped particle cell entry (AID 1479147); conditions: cell viability read-out; series mostly up to 57.1 µM
[2] = Primary qHTS for Vero E6 cytotoxicity: counterscreen for inhibitors of SARS-S pseudo-typed particle cell entry (AID 1479150); conditions: cell viability; series mostly up to 57.1 µM; further: potency means the concentration at half of the fitted maximal effect
[3] = Primary qHTS for inhibitors of La Crosse Virus (LACV) - induced cell death in SH-SY5Y cells (AID 1508616; active means well fitted curve in the direction sought with a large enough effect; an effect the other way counts as inactive or inconclusive;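 further: top concentration of the series differs between compounds; higher means more rescue of cells from virus-induced death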); conditions: SH-SY5Y LACV cytopathicity rescue, ATP luminescence, 6 d; series mostly up to 4.29 µM
Method in brief: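 Cytopathicity rescue screen: compounds pinned onto SH-SY5Y cells, which are then infected with LACV (MOI 0.01) and held 6 days at 37C. Percent activity is scaled between infected DMSO control and uninfected DMSO control.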

[4] = target: Calcium and integrin-binding protein 1 (Homo sapiens) (UniProt Q99828); assay: Primary qHTS for Identification of Calcium Integrin Binding Protein 1 (CIB1) Competitor (AID 1508620; active means well fitted curve in the direction sought with a large enough effect; an effect the other way counts as inactive or inconclusive;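 further: GST tagged CIB1 binding a fluorescein labelled alphaIIb integrin peptide tracer; top concentration of the series differs between compounds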); conditions: CIB1-GST / FITC-alphaIIb peptide fluorescence polarization; series mostly up to 114 µM
Method in brief: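 Fluorescence polarization competition: CIB1-GST (1 uM final) preincubated with compound 15 min at room temperature, then FITC-labeled alphaIIb peptide (100 nM final) added for another 15 min. Polarization read at Ex 480/Em 540.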

[5] = Primary qHTS for inhibitors of MERS-S pseudo-typed particle cell entry (AID 1479149); conditions: MERS-S pseudotyped particle entry, luciferase; series mostly up to 57.1 µM; further: nearly all actives have a fitted effect of over 60% in size
[6] = Confirmatory qHTS for VERO E6 Cytotoxicity Assay: Counterscreen for SARS-CoV-2 CPE Assay (AID 1508605); conditions: cell viability luminescence; series mostly up to 20 µM; further: nearly all actives have a fitted effect of over 60% in size
[7] = target: Calcium and integrin-binding protein 1 (Homo sapiens) (UniProt Q99828); assay: Validation qHTS for Identification of Calcium Integrin Binding protein 1 (CIB1) Competitor (AID 1508618; active means well fitted curve in the direction sought with a large enough effect; an effect the other way counts as inactive or inconclusive; further: potency means the concentration at half of the fitted maximal effect); conditions: CIB1-GST / FITC-alphaIIb peptide fluorescence polarization; series mostly up to 114 µM
Method in brief: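 CIB1-GST (1 uM final) incubated 15 min at room temperature with compounds (up to 114 uM), then FITC-labelled alphaIIb peptide (100 nM) added. FP read (Ex 480/Em 540) after 15 min, pH 7.4 buffer containing 5 mM CaCl2.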

[8] = Confirmatory qHTS for activators (rescue) of SARS-CoV-2 Cytopathic Effect (CPE) (AID 1508606); conditions: Vero E6 SARS-CoV-2 CPE rescue, viability luminescence; series mostly up to 20 µM; further: potency means the concentration at half of the fitted maximal effect; nearly all actives have a fitted effect of over 70% in size
[9] = target: Calcium and integrin-binding protein 1 (Homo sapiens) (UniProt Q99828); assay: Confirmatory qHTS for Identification of Calcium Integrin Binding Protein 1 (CIB1) Competitor (AID 1508617; active means well fitted curve in the direction sought with a large enough effect; an effect the other way counts as inactive or inconclusive; further: nearly all actives have a fitted effect of over 65% in size); conditions: CIB1 binding competition assay, biochemical qHTS; series mostly up to 114 µM
Method in brief: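 Compounds at up to 114 uM final met 1 uM GST-tagged CIB1 for 15 min at room temperature (HEPES pH 7.4, 5 mM CaCl2). FITC-labelled alphaIIb peptide, 100 nM, added; polarization read after 15 min more.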

Chain of Calcium and integrin-binding protein 1 (Homo sapiens) (Q99828 whole entry, looked up): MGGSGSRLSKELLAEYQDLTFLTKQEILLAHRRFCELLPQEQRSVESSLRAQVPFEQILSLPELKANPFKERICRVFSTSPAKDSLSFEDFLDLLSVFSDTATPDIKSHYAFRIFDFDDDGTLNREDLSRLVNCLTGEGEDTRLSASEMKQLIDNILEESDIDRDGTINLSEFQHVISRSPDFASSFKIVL

Question: For Clc1ccc(CCC(Cn2ccnc2)Sc2c(Cl)cccc2Cl)cc1 (configuration not stated), which Potency [1] is on record?
Answer: inactive

Question: What about the Potency [2] of the same compound?
Answer: inactive

Question: What about the Potency [3] of the same compound?
Answer: inactive

Question: And the Potency [4]?
Answer: inactive

Question: With COc1ccc2nc(S(=O)Cc3ncc(C)c(OC)c3C)[nH]c2c1 (configuration not stated) as the compound, how does the Potency [1] read?
Answer: inactive

Question: What about the Potency [2] of the same compound?
Answer: inactive

Question: For COC1=CC(=O)C[C@@H](C)[C@]12Oc1c(Cl)c(OC)cc(OC)c1C2=O, which Potency [5] is on record?
Answer: inactive

Question: What about the Potency [2] of the same compound?
Answer: inactive

Question: For CC(=O)O[C@]1(C(C)=O)CC[C@H]2[C@@H]3C=C(Cl)C4=CC(=O)[C@@H]5C[C@@H]5[C@]4(C)[C@H]3CC[C@@]21C, which Potency [1] is on record?
Answer: inactive

Question: What about the Potency [2] of the same compound?
Answer: inactive

Question: With COc1ccc(OC)c(C(O)CNC(=O)CN)c1 (configuration not stated) as the compound, how does the Potency [1] read?
Answer: inactive

Question: And the Potency [2]?
Answer: inactive

Question: With COc1cc2nc(N3CCN(C(=O)C4COc5ccccc5O4)CC3)nc(N)c2cc1OC (configuration not stated) as the compound, how does the Potency [1] read?
Answer: inactive

Question: And the Potency [2]?
Answer: inactive

Question: What about the Potency [6] of the same compound?
Answer: inactive

Question: Which Potency [1] does the source give for CN1CCC(=C2c3ccccc3C=Cc3ccccc32)CC1 here?
Answer: inactive

Question: What about the Potency [2] of the same compound?
Answer: inactive

Question: And the Potency [6]?
Answer: inactive

Question: For Cn1c(CCCC(=O)O)nc2cc(N(CCCl)CCCl)ccc21, which Potency [1] is on record?
Answer: inactive

Question: And the Potency [2]?
Answer: inactive

Question: What about the Potency [3] of the same compound?
Answer: inactive

Question: What about the Potency [7] of the same compound?
Answer: inactive

Question: What about the Potency [4] of the same compound?
Answer: inactive

Question: For OCCOCCN1CCN(C(c2ccccc2)c2ccc(Cl)cc2)CC1 (configuration not stated), which Potency [1] is on record?
Answer: inactive

Question: And the Potency [2]?
Answer: inactive

Question: Which Potency [1] does the source give for C#C[C@]1(O)CC[C@H]2[C@@H]3CCC4=Cc5oncc5C[C@]4(C)[C@H]3CC[C@@]21C here?
Answer: inactive

Question: What about the Potency [2] of the same compound?
Answer: inactive

Question: For CCN(CC)C(=S)SSC(=S)N(CC)CC, which Potency [5] is on record?
Answer: inactive

Question: What does the source list for CN(C)CCC=C1c2ccccc2CCc2ccccc21?
Answer: Potency [1]: inactive; Potency [2]: inactive; Potency [6]: inactive

Question: With CN(C)CCCN1c2ccccc2Sc2ccc(Cl)cc21 as the compound, how does the Potency [1] read?
Answer: inactive

Question: And the Potency [2]?
Answer: inactive

Question: And the Potency [8]?
Answer: 11.2 µM (active)

Question: With CC[C@H](C)C(=O)O[C@H]1C[C@@H](C)C=C2C=C[C@H](C)[C@H](CC[C@@H]3C[C@@H](O)CC(=O)O3)[C@H]21 as the compound, how does the Potency [1] read?
Answer: inactive

Question: What about the Potency [2] of the same compound?
Answer: 14.1 µM (active)

Question: Which results are given for CCc1ccc(CCOc2ccc(CC3SC(=O)NC3=O)cc2)nc1 (configuration not stated)?
Answer: Potency [1]: inactive; Potency [2]: inactive

Question: With CNCCCN1c2ccccc2CCc2ccccc21 as the compound, how does the Potency [1] read?
Answer: inactive

Question: And the Potency [2]?
Answer: inactive

Question: And the Potency [6]?
Answer: inactive

Question: What does the source list for CC(CN(C)C)CN1c2ccccc2CCc2ccccc21 (configuration not stated)?
Answer: Potency [1]: inactive; Potency [2]: inactive; Potency [6]: inactive

Question: Which Potency [3] does the source give for CN1C[C@H](CNC(=O)OCc2ccccc2)C[C@@H]2c3cccc4c3c(cn4C)C[C@H]21 here?
Answer: inactive

Question: What about the outcome [9] of the same compound?
Answer: inactive

Question: What about the Potency [7] of the same compound?
Answer: 44.7 µM (active)

Question: Which results are given for c1ccc(C2CC2)c(OCC2=NCCN2)c1?
Answer: Potency [3]: inactive; Potency [7]: inactive; Potency [4]: inactive

Question: Which Potency [3] does the source give for N#CC(C#N)=Cc1ccc(O)c(O)c1 here?
Answer: inactive

Question: And the Potency [7]?
Answer: inactive

Question: And the Potency [4]?
Answer: inactive

Question: For CCc1nn(CCCN2CCN(c3cccc(Cl)c3)CC2)c(=O)n1CCOc1ccccc1, which Potency [2] is on record?
Answer: inactive

Question: Which Potency [3] does the source give for CC(=O)[C@H]1CC[C@H]2[C@@H]3CC[C@H]4C[C@](C)(O)CC[C@]4(C)[C@H]3CC[C@]12C here?
Answer: inactive

Question: What about the Potency [7] of the same compound?
Answer: inactive

Question: And the Potency [4]?
Answer: inactive

Question: Which Potency [2] does the source give for O=C(CCCN1CCC(O)(c2ccc(Cl)cc2)CC1)c1ccc(F)cc1 here?
Answer: inactive

Question: Which Potency [3] does the source give for c1ccc2c(c1)OCC(C1=NCCN1)O2 (configuration not stated) here?
Answer: inactive

Question: What about the Potency [7] of the same compound?
Answer: inactive

Question: What about the Potency [4] of the same compound?
Answer: inactive

Question: For CNCC(O)c1ccc(O)cc1 (configuration not stated), which Potency [3] is on record?
Answer: inactive

Question: And the Potency [7]?
Answer: inactive

Question: What about the Potency [4] of the same compound?
Answer: inactive

Question: Which Potency [5] does the source give for CN1CCc2cccc3c2[C@H]1Cc1ccc(O)c(O)c1-3 here?
Answer: inactive

Question: And the Potency [2]?
Answer: inactive

Question: For CCCNCC(O)COc1ccccc1C(=O)CCc1ccccc1 (configuration not stated), which Potency [2] is on record?
Answer: inactive

Question: And the Potency [6]?
Answer: inactive

Question: With O=c1[nH]c2ccccc2n1CCCN1CCC(n2c(=O)[nH]c3cc(Cl)ccc32)CC1 as the compound, how does the Potency [2] read?
Answer: inactive

Question: And the Potency [3]?
Answer: inactive

Question: And the Potency [7]?
Answer: inactive

Question: And the Potency [4]?
Answer: inactive

Question: Which Potency [3] does the source give for CN(C)CCc1ccc(O)cc1 here?
Answer: inactive

Question: What about the Potency [4] of the same compound?
Answer: inactive

Question: What does the source list for O=C1NCN(c2ccccc2)C12CCN(CC1COc3ccccc3O1)CC2 (configuration not stated)?
Answer: Potency [3]: inactive; Potency [7]: inactive; Potency [4]: inactive

Question: Which Potency [3] does the source give for CC(=O)[C@H]1CC[C@H]2[C@@H]3CC[C@H]4C[C@H](O)CC[C@]4(C)[C@H]3C(=O)C[C@]12C here?
Answer: inactive

Question: And the Potency [7]?
Answer: inactive

Question: And the Potency [4]?
Answer: inactive

Question: Which results are given for Fc1ccc(C(OCCN2CCN(CCCc3ccccc3)CC2)c2ccc(F)cc2)cc1?
Answer: Potency [3]: inactive; Potency [7]: inactive; Potency [4]: inactive

Question: For CSc1ccc2c(c1)N(CCC1CCCCN1C)c1ccccc1S2 (configuration not stated), which Potency [2] is on record?
Answer: inactive

Question: Which Potency [2] does the source give for CN(C)C(=O)C(CCN1CCC(O)(c2ccc(Cl)cc2)CC1)(c1ccccc1)c1ccccc1 here?
Answer: inactive

Question: What about the Potency [6] of the same compound?
Answer: inactive

Question: With Cc1c2oc3c(C)ccc(C(=O)N[C@@H]4C(=O)N[C@H](C(C)C)C(=O)N5CCC[C@H]5C(=O)N(C)CC(=O)N(C)[C@@H](C(C)C)C(=O)O[C@@H]4C)c3nc-2c(C(=O)N[C@@H]2C(=O)N[C@H](C(C)C)C(=O)N3CCC[C@H]3C(=O)N(C)CC(=O)N(C)[C@@H](C(C)C)C(=O)O[C@@H]2C)c(N)c1=O (I: T[dV]P[Sar][NMeV] / II: T[dV]P[Sar][NMeV]; ester I:1-I:C, II:1-II:C; linker I:N-II:N via Actinocin(9to1)) as the compound, how does the Potency [2] read?
Answer: inactive
